Source: PubChem BioAssay
Pol iota inh = blocks human DNA polymerase iota activity | AID 588590 | Potency, µM (series often up to 115 µM), without a hit: top-dose activity, negative = inhibition, actives largely listed as inhibitors | Pol iota fluorescent replication assay, 10 min | Q9UNA4 | 390,000 tested, 1% active; note: potency is the fitted concentration of half-maximal effect
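Fluorescent replication assay read twice, at 0 min and 10 min after adding 50 nM (final) substrate. Enzyme (10 nM) and compounds were first incubated 15 min at room temperature; enzyme-free buffer wells were negative controls.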
Pol kappa inh = blocks human DNA polymerase kappa activity; purified Pol kappa, fluorescent DNA synthesis assay, 10 min; Q9UBT6; 400,000 tested, 0.53% active; Potency, µM (series often up to 107 µM), without a hit: top-dose activity, negative = inhibition, most hits filed as inhibitors; note: potency is the fitted concentration of half-maximal effect; % is set by controls: 0 for no effect and ±100 for the full control effect
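Kinetic fluorescence readout at 0 and 10 min followed reaction start with substrate at 50 nM final. Beforehand, enzyme (10 nM Pol kappa) stood 15 min with compound at room temperature; buffer-only wells were negative controls.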
ALOX12 inh = ALOX12 (human) lipoxygenase inhibition; P18054; purified 12hLO, xylenol orange hydroperoxide absorbance; Potency, µM (top dose mostly 108 µM), for the others: top-dose activity change, negative = inhibition, actives largely listed as inhibitors; 580,000 tested, 1.1% active; note: potency is the fitted concentration of half-maximal effect; % is set by controls: 0 for no effect and ±100 for the full control effect
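Purified human 12hLO at 150 nM in 25 mM Hepes, 0.01% Triton X-100, pH 7.0, preincubated 15 min at room temperature with compound. Reaction started with 40 uM arachidonic acid, 30 min at room temperature. Hydroperoxide measured by Fe-xylenol orange, 573/405 nm absorbance ratio.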
PI5P4Ka inh = PI5P4K alpha (human) kinase inhibition; P48426; PI5P4Kalpha enzyme, ADP-Glo luminescence, 60 min; active compounds read low; max response, %; 330,000 tested, 1.2% active; active = max response of -50% or lower; inconclusive = between -30% and -50%; inactive = -30% or higher; note: value at the top dose of about 77 µM; % is set by controls: 0 for no effect and ±100 for the full control effect
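ADP-Glo luminescence end-point read after a 60 min room-temperature kinase reaction of PI5P4Kalpha plus substrate, initiated with ATP at 5 microM final. Buffer: 0.038 M HEPES pH 7.4, EGTA, 0.1% CHAPS, 5% DMSO.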
Pol eta inh = inhibitors of human DNA polymerase eta | Q9Y253 | recombinant Pol eta, fluorescent DNA replication assay | Potency, µM (titrated, usually from 114 µM), for inactives: top-dose activity change, negative = inhibition, hits mostly inhibitors | 390,000 tested, 1.2% active | AID 588591; note: potency is the fitted concentration of half-maximal effect; % is set by controls: 0 for no effect and ±100 for the full control effect
Target sequence (Q9Y253 whole entry, looked up): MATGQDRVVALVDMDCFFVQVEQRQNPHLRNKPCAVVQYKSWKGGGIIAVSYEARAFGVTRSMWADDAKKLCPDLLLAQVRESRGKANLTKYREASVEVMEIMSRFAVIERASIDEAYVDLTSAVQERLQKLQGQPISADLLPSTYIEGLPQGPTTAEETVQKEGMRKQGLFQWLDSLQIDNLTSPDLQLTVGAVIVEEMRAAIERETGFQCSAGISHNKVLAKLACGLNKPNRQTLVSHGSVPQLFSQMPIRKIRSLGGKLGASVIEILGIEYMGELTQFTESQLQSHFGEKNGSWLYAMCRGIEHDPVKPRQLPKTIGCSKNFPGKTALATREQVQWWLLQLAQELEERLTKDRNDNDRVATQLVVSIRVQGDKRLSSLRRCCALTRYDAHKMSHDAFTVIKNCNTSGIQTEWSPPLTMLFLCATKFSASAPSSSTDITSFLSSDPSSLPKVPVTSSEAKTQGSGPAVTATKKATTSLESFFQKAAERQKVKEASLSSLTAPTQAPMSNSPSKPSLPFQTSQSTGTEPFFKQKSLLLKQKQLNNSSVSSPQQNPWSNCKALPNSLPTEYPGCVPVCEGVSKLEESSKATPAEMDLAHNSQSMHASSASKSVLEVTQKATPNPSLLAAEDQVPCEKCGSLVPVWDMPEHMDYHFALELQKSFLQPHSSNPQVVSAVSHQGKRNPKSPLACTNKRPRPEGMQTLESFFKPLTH
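Fluorescent replication assay: 50 nM final substrate added after a 15 min room-temperature compound preincubation with 10 nM enzyme. Signal taken at 0 min and again at 10 min.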
Pol beta inh = blocks human DNA polymerase beta activity; 340,000 tested, 1.3% active; Pol beta primer extension/strand displacement, fluorescence kinetic; P06746; Potency, µM (top dose mostly 114 µM), for the others: at the highest dose activity change, negative = inhibition, most hits filed as inhibitors; note: potency is the fitted concentration of half-maximal effect; % is set by controls: 0 for no effect and ±100 for the full control effect
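Curves were derived by four-parameter Hill fits of normalized qHTS data. The kinetic fluorescent primer-extension read was taken at 0 and 10 min after 50 nM substrate, following a 15 min room-temperature preincubation of 10 nM enzyme with compounds.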
Numbers without * were called inactive; ? = inconclusive; . = no result shown; ! = not active in a repeat; [ ] = remark or other dose. Only some compounds are listed: those with a hit (about 2.9% of all), similar ones and a draw of the others. Unless noted, calls come from the whole dose curve; as a rule, active = well fitted inhibition curve with a large enough effect; inconclusive = small, poorly fitted or top-dose-only effect, or another doubt; inactive = no such curve, though single readings can be large or run the other way.

SMILES	Pol iota inh	Pol kappa inh	ALOX12 inh	PI5P4Ka inh	Pol eta inh	Pol beta inh
CCOC(=O)c1c(NC(=O)/C=C/C(=O)O)sc(C)c1-c1ccc(Cl)cc1	?	2%	-14%	-16	79µM*	-18%
O=C(NNC(=O)c1cccc(-n2cccc2)c1)c1ccc(F)cc1	50µM*	?	0%	-68*	14µM*	.
Cc1ccc(N=C2NC(=O)/C(=C/c3cccs3)S2)cc1C	4%	0%	-15%	-20	-15%	10µM*
CCOC(=O)c1c(NC(=O)c2ccccc2C(=O)O)sc2c1CCCC2	102%	-11%	-8%	?	-16%	20%
N/C(=N\OC(=O)c1cccc2ccccc12)c1cccc([N+](=O)[O-])c1	?	-31%	-9%	.	-9%	50µM*
Oc1c(CN2CCOCC2)cc(-c2ccccc2)cc1CN1CCOCC1	-9%	-13%	0%	-1	-12%	19%
Cc1cccc(CCNC(=O)c2cccc3c2C(=O)N(C2CCCCC2)C3)c1	-18%	-20%	?	4	?	11µM*
COc1ccc(/C=N/n2c(-c3ccc(C)cc3)n[nH]c2=S)cc1OC	6%	4%	10µM*	0	-6%	-1%
O=C(NC(=S)NC12CC3CC(CC(C3)C1)C2)c1ccc(F)cc1	11%	-17%	22µM*	28	-12%	.
CCCCNC(=O)c1sc(=S)n2c1[nH]c(=O)c1ccccc12	-10%	-15%	?	-1	?	?
O=C(Cn1ncc2c3ccccc3n(Cc3cccc(Cl)c3)c2c1=O)N1CCCCCC1	?	-25%	?	.	-20%	25µM*
O=C(NNC(=S)NC(=O)c1ccc(F)cc1)c1ccc(Cl)cc1	.	.	18µM*	.	.	.
Cn1ccnc1SCC(=O)Nc1sc2c(c1C#N)CCC2	.	.	-12%	.	.	.
Cc1cc(Cl)ccc1NC(=S)NCCC(c1ccccc1)c1ccccc1	7%	-1%	?	4	-2%	-13%
CCC[C@H](NC(=O)C(C#N)=Cc1cccc(Br)n1)c1ccccc1	.	.	7.7µM*	.	.	.
C=CCN(c1ccccc1)S(=O)(=O)c1cccc(C(=O)NNC(=O)c2ccccc2O)c1	13%	-10%	.	-56*	2%	.
CCCC(C)NC(=O)c1cc(C)nc2ccccc12 (configuration not stated)	.	.	6%	.	.	.
Cc1ccn2c(-c3n[nH]c(=S)n3Cc3ccccc3)c(C)nc2c1	0%	-13%	8.9µM*	-29	-5%	?
Cn1c(=O)[nH]c(=O)c2c1[nH]c(=S)n2Cc1ccc(Cl)cc1	-15%	-7%	?	-92*	2%	73%
Cc1ccc(C)c(N2CCN(S(=O)(=O)c3ccc4[nH]c(=O)ccc4c3)CC2)c1	?	-1%	44%	-17	?	28µM*
C(=C\c1ccco1)/c1ccc2ccccc2n1	?	?	40µM*	-30	-21%	10µM*
Cn1c(=O)c2nc(SCc3ccccc3F)n(C)c2n(C)c1=O	.	.	3%	.	.	.
Cc1cc2nc(C)n(CCCNC(=O)Nc3cccc4ccccc34)c2cc1C	?	-23%	-15%	.	-3%	40µM*
Cc1nc(-n2[nH]c3c(c2=O)CCCC3)[nH]c(=O)c1Cc1ccccc1	?	?	0%	.	11%	-19%
COCCCNC(=O)Cn1c(=O)n(Cc2ccc(C(=O)NCc3ccc(C)cc3)cc2)c(=O)c2ccccc21	89µM*	-18%	-45%	.	?	?
SMILES	Pol iota inh	Pol kappa inh	ALOX12 inh	PI5P4Ka inh	Pol eta inh	Pol beta inh
Cc1cnc2c(S(=O)(=O)NCC(C)(C)N3CCOCC3)cccc2c1	.	.	15%	.	.	.
O=C(CSc1nc2nn(-c3ccccc3)c(=O)c-2c2n1CCCCC2)c1ccc(O)c(O)c1	2µM*	4µM*	.	-54*	1.8µM*	.
CC(C)CC(=O)Nc1ccc(-c2cc3cc(F)ccc3[nH]2)cc1	.	.	10%	.	.	.
COc1ccc(NS(=O)(=O)c2ccc(NC(=S)NC(=O)/C=C/c3ccccc3)cc2)nn1	?	-16%	-21%	-20	79µM*	11%
COc1ccc(-c2nc3cc(NC(=S)NC(=O)Cc4ccccc4)ccc3o2)cc1	19%	-3%	28µM*	-5	?	4%
c1cc(-c2noc(CSc3nnnn3C3CCCC3)n2)cs1	.	.	-8%	.	.	.
CCOc1ccc(C(=O)Nc2ccc(-c3nc4cc(CC)ccc4o3)cc2)cc1	89µM*	-8%	0%	.	-10%	0%
S=c1[nH]nc(Nc2cccc3ccccc23)s1	35%	-16%	?	-74*	-11%	32%
COc1ccc(-n2cnc(=S)[nH]c2=S)cc1	40%	8%	22µM*	?	-21%	.
O=C(COc1ccccc1F)OCc1cc(=O)n2nc(-c3cccs3)sc2n1	?	-16%	-12%	.	-28%	32µM*
CC1=C(O)C(=O)C(C2=C(O)C(=O)C(C)=C(O)C2=O)=C(O)C1=O	13%	?	?	?	-2%	.
N#Cc1ccc(N)c(Br)c1	.	.	1%	.	.	.
N#CCn1cnc2sc(-c3ccccc3)cc2c1=O	39%	-20%	-16%	-52*	?	?
COc1ccc(OCC(=O)Nc2ccc(C(=O)Nc3ccccc3C(=O)O)cc2)cc1	-19%	3%	?	?	?	?
O=C1N=C(N2CCN(c3ccccc3)CC2)S/C1=C/c1cccs1	12%	-7%	-9%	1	-22%	3%
Cc1ccc(NC(=O)C(Sc2ncccn2)c2ccccc2)cc1 (configuration not stated)	.	.	-50%	.	.	.
Cc1ccccc1S(=O)(=O)N1CCCC(CCC(=O)Nc2cccc(Cl)c2)C1 (configuration not stated)	.	.	-1%	.	.	.
CCN1C(=O)C(NC(=O)C(=O)NCc2cccnc2)c2cc(Cl)ccc21 (configuration not stated)	.	.	-22%	.	.	.
CN1CC(=O)N(C2CCNCC2)Cc2c(NCCc3cccc(F)c3)ncnc21	.	.	18µM*	.	.	.
COc1ccc(-c2c(C(=O)O)sc3c2NC(=O)CC32C(=O)N(C)c3cc(F)ccc32)cc1 (configuration not stated)	.	.	7%	.	.	.
CNC(=O)c1[nH]nc2c1CCc1ccccc1-2	128%	1%	63%	4	-10%	1%
